# Screening data (PubChem BioAssay)
# Hits are enriched below; roughly 21% of the tested compounds scored in any of these assays.
# Pf growth 96h: Primary qHTS for delayed death inhibitors of the malarial parasite plastid, 96 hour incubation; P. falciparum luciferase reporter growth, 96 h; Potency, µM (titrated, usually from 28.7 µM), inactives show at the top dose activity change, negative = inhibition, most hits filed as inhibitors; 320,000 tested, 6.9% active; also: potency is read from the fitted curve at half-maximal effect; % is scaled to controls: 0 for no effect and ±100 for the full control effect
#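 Infected RBCs, 2% Hct / 0.05% parasitemia final; luciferase-reporter P. falciparum; cpd 96 h, 37 C, 5% CO2; luciferase detection reagent; luminescence.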
# CHX counter: Cycloheximide Counterscreen for Small Molecule Inhibitors of Shiga Toxin. cell reporter, cycloheximide protein synthesis inhibition counterscreen. max response, %. 300,000 tested, 12% active. AID 2314, 2010; in the data active = max response mostly above about 13%, no sharp cut-off; inactive = mostly below about 14%; also: read at 38.3 µM for the half of the compounds with a filed dose; 0% is about no effect
# Shiga toxin inh: A qHTS for Small Molecule Inhibitors of Shiga Toxin; Vero cells, Shiga toxin protein synthesis inhibition reporter; AID 2315, 2010; inhibition, % at 38.7 µM; 290,000 tested, 9.2% active; in the data active = inhibition mostly above about 28%, no sharp cut-off; inactive = mostly below about 43%; also: 0% is about no effect
# Pf growth 48h: Primary qHTS for delayed death inhibitors of the malarial parasite plastid, 48 hour incubation; P. falciparum luciferase growth in erythrocytes, 48 h; Potency, µM (titrated, usually from 28.7 µM), without a hit: at the top dose activity change, negative = inhibition, actives largely listed as inhibitors; 310,000 tested, 5.9% active; AID 504832, 2011; also: potency is read from the fitted curve at half-maximal effect; % is scaled to controls: 0 for no effect and ±100 for the full control effect
#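 Read-out is firefly luciferase luminescence from an integrated reporter in P. falciparum, so falling signal marks reduced parasite growth. Infected erythrocytes were at 2% hematocrit and 0.1% parasitemia (final) in Albumax-supplemented RPMI 1640.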
# Starred values were filed as active, the others as inactive; ? = inconclusive; . = no result given; + = active, no number; [ ] = remark or other dose. Unless noted, calls follow the shape of the dose curve; as a rule, active = well fitted inhibition curve with a large enough effect; inconclusive = small, poorly fitted or top-dose-only effect, or another doubt; inactive = no such curve, though single readings can be large or run the other way.
SMILES,Pf growth 96h,CHX counter,Shiga toxin inh,Pf growth 48h
Cc1cc2c(cc1S(=O)(=O)N1CCCC1)n(C)c(=O)c(=O)n2C,13µM*,1,-9,-2%
COc1cc(-c2nc(-c3ccc4c(c3)-c3ccccc3S4(=O)=O)c(-c3ccccc3)[nH]2)cc(OC)c1OC,2%,6,33,1.9µM*
Cc1ccn2cc(CC(=O)O)nc2c1,5%,-3,-1,0%
COc1ccc(-c2cccc(NC(=O)c3ccc4c(c3)OCO4)c2)nn1,?,.,.,24%
Cc1cccc(C)c1NC(=O)c1cnn(-c2ccccc2)c1C,?,2,-10,-22%
Cc1cc(C(=O)NCc2cccs2)ccc1[N+](=O)[O-],-5%,14*,7,72%
CC1CC(C)CN(C(=O)c2ccc3ccccc3c2)C1 (stereo unspecified),?,.,.,0.83µM*
Cc1ccc(-n2c(-c3ccc(Br)cc3)c[n+]3c2CCc2ccc4cccnc4c2-3)cc1,0.47µM*,-8,-39,1.7µM*
CCc1ccc(NC(=O)c2ccc(NC(=O)C3CCCO3)cc2)cc1 (stereo unspecified),?,14*,56*,15%
O=C(Cn1ccc([N+](=O)[O-])n1)N1CCCc2ccccc21,196%,54*,127*,140%
COc1ccc(OC)c(S(=O)(=O)NCc2cn3cccc(C)c3n2)c1,128%,0,-3,-13%
COC(=O)C(CC(=O)c1ccc(Cl)cc1)c1ccc(C)cc1 (stereo unspecified),-24%,20,+,?
CC(C)(C)C1c2[nH]c3ccccc3c2CCN1CCCn1cccn1 (stereo unspecified),5.9µM*,-4,-4,?
CC(C)CNC(=O)c1cccc(Cn2cc(Cl)cn2)c1,10µM*,-4,37,-4%
CCCN1C(=O)/C(=C\C=C2\N(CC)c3ccccc3C2(C)C)SC1=S,-4%,0,-5,5.2µM*
Oc1cncc(Cc2ccccc2)c1,?,-2,-14,?
CC(C)CC(NC(=O)C(NC(=O)C1CCC(=O)N1C(=O)OCc1ccccc1)C(C)C)C(=O)N1CCCC1C(N)=O (stereo unspecified),?,-4,-5,16%
O=C(NCC1CCCN(Cc2cccc(C(F)(F)F)c2)C1)c1ccc(F)cc1 (stereo unspecified),?,4,-10,?
CCCCOc1ccc(/C=c2\sc3ncnn3c2=O)cc1,1.5µM*,-1,0,12%
Cc1ccc(S(=O)(=O)N2CCC(C(=O)N3CCC[C@H]3C(=O)NCc3ccccc3)CC2)cc1,23%,-1,-2,?
N=c1n(N)c2ccccc2n1CC(=O)c1ccc(Br)cc1,76%,1,.,73%
O=c1c2[nH]c3ccc(F)cc3c2ncn1CCCN1CCOCC1,?,11,24,3%
Cc1ccc(-c2cc(C(=O)O)c3ccccc3n2)c(C)c1,19%,18*,5,-6%
Cc1ccc2nc(C)c3c(c2c1)OC(C(C)(Cl)Br)C3 (stereo unspecified),?,-4,-4,13µM*
O=C1/C(=C/c2ccccc2[N+](=O)[O-])COc2ccccc21,?,76*,155*,?
SMILES,Pf growth 96h,CHX counter,Shiga toxin inh,Pf growth 48h
O=C(NCc1cccc2[nH]ccc12)C1CCC(=O)N(CCc2ccc(Cl)cc2)C1 (stereo unspecified),101%,-4,-4,1%
Cc1cc(C(=O)COc2ncnc3sccc23)c(C)n1C,30%,31*,134*,86%
O=c1c2ccccc2nc(/C=C/c2cccc([N+](=O)[O-])c2)n1CCO,-24%,-2,-4,-17%
CCOC(=O)N1CCN(C(=O)c2ccc(OCC)cc2)CC1,41%,-6,-3,21%
Cc1ccc(-c2cc(C(=O)NCc3ccc4c(c3)OCO4)no2)cc1,1%,14,3,21%
C=CCn1c(=O)/c(=C2/Sc3cc(OC)ccc3N2C)s/c1=C1\C(=O)N(CC)C(=S)N1C,29%,21*,53*,-6%
CC(C)NC(=O)c1cnc(N2CCN(c3ccccn3)CC2)c2ccccc12,?,3,-28,?
COC(=O)C1=CN(Cc2cccs2)C=C(C(=O)OC)C1c1cccc(O)c1,?,-1,-16,-21%
CC(C)/C=C(/C(=O)c1ccc(Cl)cc1Cl)n1cncn1,0%,-6,-14,-18%[0.00184 µM]
CC(=O)Nc1ccc2oc(-c3cc(F)c(F)cc3Cl)nc2c1,?,32*,181*,86%
COc1ccc(OCCOC(=O)CCS(=O)(=O)c2ccc(C)cc2)cc1,-1%,.,.,-15%
COC(=O)C(=Nc1ccccc1)/C(C(=O)C(=O)N(C)c1ccccc1)=C(\O)c1ccccc1,87%,44*,119*,34%
O=C(OCCOc1ccc(Br)cc1)c1ccc(Cl)c(S(=O)(=O)N2CCOCC2)c1,-33%,.,.,?
CC1=NN(c2nc(-c3ccccc3)cs2)C(=O)C1,70%,16*,24,?
Cc1occc1C(=O)Nc1ccc(S(N)(=O)=O)cc1,26%,8,13,58%
CC1(C)C(=O)OC(c2ccc([N+](=O)[O-])cc2)C(C)(C)C1=O (stereo unspecified),-9%,-6,-6,?
Cc1cccc2nc3c(nc12)-c1ccccc1C3=O,6%,15,17,42%
O=C(CN1C(=O)/C(=C/c2ccccc2)SC1=S)N1CCN(CCc2ccccn2)CC1,?,-3,-2,6%
CCCCNC(=O)CSc1cc(=O)n(C)c2ccccc12,0.21µM*,-2,-8,11%
Cc1nn(-c2ccccc2)c(N2CCCCC2)c1/C=N/NC(=O)c1ccncc1,?,0,24,?
CC(C)c1cc(C(=O)N2CCCC(CCC(=O)N3CCN(c4ccccn4)CC3)C2)no1 (stereo unspecified),?,-1,18,?
COc1cccc(/C=N/Nc2ccnc(=O)[nH]2)c1O,0.23µM*,26*,56*,0.29µM*
CCSc1nnc(NC(=O)C(C)(C)C)s1,.,29*,69*,59%
O=C1/C(=C/c2ccco2)CCC1C1CCCC1 (stereo unspecified),?,53*,127*,36%
O=C(OCc1nnc(-c2ccccc2)o1)C1=COCCO1,443%,22*,25,9%
SMILES,Pf growth 96h,CHX counter,Shiga toxin inh,Pf growth 48h
CNC(=O)COC(=O)c1c2c(nc3ccccc13)CCC2,?,-1,-7,13µM*
O=C(Cn1cc(C(F)(F)F)cc(Cl)c1=O)Nc1cccc(S(=O)(=O)N2CCCCC2)c1,16%,.,.,?
O=C(Nc1nc(-c2ccc3ccccc3c2)cs1)C1CCN(S(=O)(=O)c2cccs2)CC1,?,-3,-1,?
N#Cc1cc(-c2ccccc2)cnc1Sc1ccccc1,41%,27*,55*,30%
Cc1cccc(NC(=O)c2ccc(S(=O)(=O)C(F)F)cc2)c1C,0%,16*,24,37%
O=C(CCc1cn2ccccc2n1)NC1CCCc2c1cnn2-c1ccccc1F (stereo unspecified),13µM*,0,-8,-19%
O=C1CCC(/C=C/c2ccccc2)=NN1,24%,17*,17,17%
Cc1cc(=O)oc2c(C)c(OC(C)C(=O)Nc3ccc(N4CCC(C)CC4)cc3)ccc12 (stereo unspecified),3.3µM*,-2,-12,7.4µM*
